D1 PAM – enhances dopamine response at the human D1 receptor; P21728; HEK293 TREx D1 cells, calcium flux, dopamine EC20 potentiation; potentiation, % at 10 µM; 360,000 tested, 0.036% active; in the data active means potentiation above about 30%; further: 0% is about no effect
Target sequence (P21728 whole entry, looked up): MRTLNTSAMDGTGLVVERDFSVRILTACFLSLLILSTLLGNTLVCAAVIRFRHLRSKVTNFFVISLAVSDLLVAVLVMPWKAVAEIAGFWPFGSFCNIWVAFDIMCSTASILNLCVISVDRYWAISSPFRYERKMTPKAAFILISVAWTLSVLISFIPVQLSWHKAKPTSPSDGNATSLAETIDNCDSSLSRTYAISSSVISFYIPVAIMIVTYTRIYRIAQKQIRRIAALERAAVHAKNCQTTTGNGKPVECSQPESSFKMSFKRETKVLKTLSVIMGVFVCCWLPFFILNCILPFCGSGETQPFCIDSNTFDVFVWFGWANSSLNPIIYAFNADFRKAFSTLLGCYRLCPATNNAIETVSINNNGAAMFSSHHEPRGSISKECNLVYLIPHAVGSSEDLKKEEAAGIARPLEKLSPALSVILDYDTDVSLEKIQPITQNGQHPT
D3 antag – antagonists of human D3 dopamine receptor; P35462; max response, negative = inhibition, %; AID 652054; D3R cells, DiscoveRx beta-arrestin luminescence, antagonist mode; active compounds read low; 360,000 tested, 2.5% active; in the data active means max response below about -50%; inconclusive means no clear call, values can overlap the other calls; further: on the % scale 0 is the no-effect control and ±100 the full control effect
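Cells expressing the human receptor were seeded at 1500 cells/well, incubated overnight at 37 degrees C in 5% CO2, then exposed to library compounds with dopamine controls for 90 minutes at 37 degrees C before luminescent detection.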
D1 antag – blocks dopamine activation of the human D1 receptor; P21728; HEK293 TREx D1 cells, calcium flux, dopamine EC80; active compounds read low; activity change, negative = inhibition, % at 10 µM; 360,000 tested, 3.2% active; AID 504652; in the data active means activity change below about -30%; further: on the % scale 0 is the no-effect control and ±100 the full control effect
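Cells carrying a force-coupled, tetracycline-inducible human D1 receptor report calcium flux. Each well gets a 10 s baseline, compound with 180 s monitoring, then an EC80 dopamine stimulus with a second 180 s kinetic read.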
D1 ag – human D1 receptor agonism; AID 504660; HEK293 T-REx D1 cells, calcium flux, agonist mode; activation, % at 2 µM; 360,000 tested, 1% active; P21728; in the data active means activation above about 30%; further: 0% is about no effect
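Inducible HEK293 T-REx D1 cells, force-coupled to calcium signalling, were plated at 4000 cells/well with tetracycline and held overnight at 30 C. After no-wash calcium dye loading, compound-evoked calcium rise over 180 s flagged agonists.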
DRD3 agonist – agonists of human D3 dopamine receptor | P35462 | D3R DiscoveRx beta-arrestin cells, luminescence, 90 min | AID 652048 | max activation, % | 410,000 tested, 0.58% active; in the data active means max activation above about 30%; further: 0% is about no effect
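Agonist-mode cell screen: cells plated at 1500/well and incubated overnight at 37 °C, then exposed to library compounds for 90 min at 37 °C. Detection reagent was added for 30–60 min at room temperature, and luminescence was read.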
* = called active by the depositor; ? = inconclusive; · = no result given. This is a sample that favours compounds with a hit; in the whole collection about 6.1% have one here.

SMILES	D1 PAM	D3 antag	D1 antag	D1 ag	DRD3 agonist
COc1cc(/C=C(\C#N)c2nc3ccccc3o2)ccc1O	5	?	-5	332*	-8
Cn1c(N)c(C(=O)COC(=O)c2cc(-c3ccccc3)nc3ccccc23)c(=O)n(Cc2ccccc2)c1=O	-5	24	1	3	10
CCOc1ccc(OCC)c(NC(=O)CCC(=O)N2CCOc3ccccc32)c1	-2	·	12	2	0
COc1cc(NC(=O)Nc2cccc([N+](=O)[O-])c2)cc(OC)c1	-8	1	·	13	-1
CCOC(=O)c1[nH]ncc1CN1CCCC(C(=O)c2cc(Cl)ccc2OC)C1 (stereo unspecified)	-5	-102*	7	17	-1
Oc1ccc(Cl)cc1C1C=C(c2ccc3c(c2)OCO3)NC(c2cc(Br)ccc2F)N1 (stereo unspecified)	-2	·	-9	31*	·
O=C(CS(=O)(=O)Cc1ccccc1)N1CCN(c2cccc(C(F)(F)F)c2)CC1	-2	?	-33*	12	-2
Cc1ccc(S(=O)(=O)N2CCC(C(=O)Nc3ccc(C)c(Cl)c3)CC2)cc1	-5	·	-39*	14	8
COc1ccc(CCC(=O)NC2CC(=O)N(c3ccc(F)cc3)C2)cc1 (stereo unspecified)	1	·	·	-2	-17
CCN(c1ccccc1)S(=O)(=O)c1ccc(Cl)c(C(=O)N(CC2CCCO2)C2CCS(=O)(=O)C2)c1 (stereo unspecified)	-3	-23	-36*	6	-2
COc1cc(NC(=O)Cc2noc3ccccc23)cc(OC)c1OC	-1	·	-7	2	-12
O=C(N/N=C\c1cn(-c2ccccc2)nc1-c1ccccc1)c1ccc(Br)o1	-9	61	15	1	1
Fc1cccc(Cl)c1Cn1nnc(-c2ccc(N3CCOCC3)cc2)n1	-2	-13	-36*	6	-6
NC(=O)CCN1CCN(CCOC2Cc3cc(Cl)ccc3Sc3ccccc32)CC1 (stereo unspecified)	-9	-86*	-10	10	-6
O=C(CCN1C(=O)C2C3CCC(C3)C2C1=O)OCC(=O)c1cccc([N+](=O)[O-])c1 (stereo unspecified)	5	?	-6	3	-16
COc1ccc(Cn2ccnc2SCC(=O)Nc2ccc(C)cc2C)cc1	-3	·	-10	0	6
NC1=NC2(CCCCC2)N=C(Nc2ccc(F)cc2F)N1	-10	10	2	-1	5
CCOC(=O)N1CCC(N2C(=O)c3ccccc3C2Nc2ccccc2C)CC1 (stereo unspecified)	3	7	-71*	-3	-4
Cc1ccc2nc(N(CCCN(C)C)C(=O)CCc3ccccc3)sc2c1	0	?	-2	16	-25
Cc1ccc2[nH]c(-c3ccccc3)c(CN3CCCC3)c(=O)c2c1	-4	16	-21	2	0
NS(=O)(=O)c1ccc(NC(=S)NC(=O)c2ccco2)cc1	-5	?	-1	3	-10
COc1ccc(NC(=O)C(=O)NCCN2CCN(C(=O)c3ccc(C)cc3)CC2)cc1	·	-70*	-9	1	-17
CC1CCC(NC(=O)COc2ccccc2C(N)=O)CC1 (stereo unspecified)	3	13	13	2	-3
Fc1ccc(-n2cc(-c3ccccc3)c3c(N4CCOCC4)ncnc32)cc1	4	?	-9	2	-11
Cc1ccc(-n2ncc3c(NCCc4ccc(S(N)(=O)=O)cc4)ncnc32)cc1	-4	·	-48*	-3	4
SMILES	D1 PAM	D3 antag	D1 antag	D1 ag	DRD3 agonist
COc1ccccc1CNS(=O)(=O)c1ccc2c(c1)oc(=O)n2C	·	20	10	16	8
CCOc1cc(NCc2ccccc2)c2ncn(C(C)C)c2c1	·	0	·	·	-12
COc1ccccc1CNS(=O)(=O)c1ccc(F)c(C(=O)Nc2cc(Cl)ccc2OC)c1	-1	·	-3	0	-9
CCOc1ccc(NC(=O)Cn2cc(C(=O)c3ccc(OCC)cc3)c(=O)c3cc4c(cc32)OCCO4)cc1	-1	·	9	1	-11
CC(=O)Nc1cccc(-c2cc(N3CCN(CCO)CC3)n3nccc3n2)c1	·	-15	·	·	37*
O=C(Oc1ccc(O)cc1)C12CC3CC(CC(C3)C1)C2	21	0	-8	41*	-1
CCN(CC)S(=O)(=O)c1ccc(Oc2ccc(S(=O)(=O)N(CC)CC)cc2)cc1	-5	26	-26	31*	2
COc1ccccc1NC(=O)CSc1nc2ccccc2c2nc(-c3ccccc3)nn12	-3	·	6	0	5
COc1ccc(N(CC(=O)Nc2ccc3c(c2)OCCO3)S(=O)(=O)c2c(C)nn(C)c2C)cc1	-6	-12	-30*	1	1
Cc1ccc(Cn2c(=O)c3cccnc3n(Cc3ccc(F)cc3)c2=O)cc1	-4	·	-7	4	3
CCC(=O)Nc1sc2c(c1C(N)=O)CCN(Cc1ccccc1)C2	1	-24	-11	166*	-5
CC(OC(=O)CCCN=C1NS(=O)(=O)c2ccccc21)C(=O)Nc1ccc(F)c(F)c1F (stereo unspecified)	-3	-2	-1	33*	-17
CCC(=O)Oc1ccc(C/C(=N\O)c2ccc(O)cc2O)o1	-1	92	9	1	56*
Oc1cc(Nc2ccc(N3CCCCC3)cc2)cc2cccnc12	-3	·	-11	2	·
CCOc1ccccc1OCCN1CCC(Cc2ccccc2)CC1	-16	-99*	-22	28	-38
CCCn1c(CNC(=O)c2cccs2)nc2ccccc21	·	-13	-8	1	-12
CC(C)c1ccc(C2N=C(N)Nc3nc4ccccc4n32)cc1 (stereo unspecified)	-5	·	-15	2	-4
O=S(=O)(NCC1CCCO1)c1ccccc1 (stereo unspecified)	-2	-20	1	1	-8
Cc1cccc(C)c1N(CC(=O)N1CCN(C)CC1)S(C)(=O)=O	2	-79*	-13	0	4
COc1ccc(C2=NN(CCC(=O)NC3CCCCCC3)C(=O)CC2)cc1	-3	-3	-33*	1	-2

Bioassay records as filed in PubChem.
